# Screens: PubChem, National Center for Advancing Translational Sciences (NCATS)
# In the library only some 8% were active in any assay of this set; here they are far more common.
# RORgamma inh = blocks mouse ROR gamma transcriptional activity. P51450. Drosophila S2 Gal4-RORgamma UAS-luciferase reporter, 20 h. Potency, µM (doses to about 53.6 µM), for the others: at the highest dose activity change, negative = inhibition, usual class: inhibitors. hit rate 5.4% among 310,000; further: potency means the concentration at half of the fitted maximal effect; nearly all actives have a fitted effect of over 60% in size
# Target sequence (P51450 whole entry, looked up, the tested form may be a part): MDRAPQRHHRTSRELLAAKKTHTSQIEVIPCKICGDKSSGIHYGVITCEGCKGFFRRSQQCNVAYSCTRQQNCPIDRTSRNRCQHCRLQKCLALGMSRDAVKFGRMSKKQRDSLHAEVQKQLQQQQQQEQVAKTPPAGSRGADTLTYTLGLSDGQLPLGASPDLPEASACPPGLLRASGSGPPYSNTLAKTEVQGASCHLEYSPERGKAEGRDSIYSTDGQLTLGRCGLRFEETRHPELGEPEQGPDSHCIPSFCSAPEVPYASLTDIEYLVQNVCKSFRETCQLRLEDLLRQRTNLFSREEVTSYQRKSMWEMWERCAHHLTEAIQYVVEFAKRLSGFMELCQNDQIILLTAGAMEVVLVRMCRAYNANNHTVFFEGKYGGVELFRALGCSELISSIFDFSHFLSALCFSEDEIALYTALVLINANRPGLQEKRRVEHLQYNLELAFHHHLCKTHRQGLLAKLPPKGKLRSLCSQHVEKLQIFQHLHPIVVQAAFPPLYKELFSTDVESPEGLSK
#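 Schneider cells (Drosophila), stable Gal4 DBD–ROR gamma + UAS-luc; 1 hr cmpd preincubation; Cu2+ induction 700 uM final; 20 hr ambient; luminescence.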
# ELG1 repair inh = ELG1-dependent DNA repair inhibition; hit rate 2.3% among 330,000; HEK293T ELG1-luciferase reporter, luminescence, 16 h; DNA damage induced by 5-fluorouridine; Potency, µM (top dose mostly 46.1 µM), for inactives: top-dose activity change, negative = inhibition, usual class: inhibitors; AID 504467; further: potency means the concentration at half of the fitted maximal effect; nearly all actives have a fitted effect of over 55% in size
#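 Cells (2,000 per well) received 5-fluorouridine plus test compound or DMSO and were incubated 16 hr at 37 °C, 5% CO2. Luciferase activity was read by luminescence 30 min after ONE-Glo addition; signal suppression marked inhibition of damage-induced ELG1 function.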
# Gal4-VP16 FLuc = counter-screen for ROR gamma inhibitors: Gal4-VP16 reporter | Potency, µM (series often up to 53.6 µM), for the others: top-dose activity, negative = inhibition, hits mostly inhibitors | hit rate 3.5% among 310,000 | Drosophila S2 Gal4-VP16 UAS-luciferase, luminescence, 20 h;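 further: Gal4-VP16 expression switched on by copper sulfate through the metallothionein promoter; potency means the concentration at half of the fitted maximal effect; nearly all actives have a fitted effect of over 50% in size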
# Coupling enz = counter-screen for Giardia aldolase inhibitors: coupling enzyme system; coupling enzyme system counterscreen, AmpLite Red fluorescence; activity change, negative = inhibition, % at 58.2 µM, hits read low; hit rate 0.67% among 290,000; in the data active means activity change below about -30%
#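 First, compound is pin-transferred into glyceraldehyde-3-phosphate coupling-enzyme reagent at 57.5 uM final and held 10 min at RT. Next, substrate, coupling system and AmpLite Red are added. After 20 min RT, fluorescence (525/598 nm) is read.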
# TSHR antagonist = antagonists of human thyroid stimulating hormone receptor; TSHR-expressing cells, TSH-stimulated cAMP HTRF, 2 h; hits give low values; hit rate 0.2% among 330,000; P16473; AID 504810; activity change, negative = inhibition, % at 11.5 µM;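 active means activity change below a set negative limit, meaning inhibition stronger than a set level, cut at about -70% in these data; inconclusive means activity change between two set negative limits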
#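 Competitive HTRF cAMP read-out (cryptate anti-cAMP antibody, cAMP-d2; 30 min, room temperature) in freshly harvested TSHR cells. Compounds added before TSH at EC80 (4nM final), followed by 2 hours' incubation at 37 deg C.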
# Starred values were filed as active, the others as inactive; ? = inconclusive; . = not tested or not shown; [ ] = another dose, or the depositor's remark. Unless noted, the call rests on the fitted dose curve; in most records, active means well fitted curve in the direction sought with a large enough effect; inconclusive means small, poorly fitted or top-dose-only effect, or another doubt; inactive means no such curve, though single readings can be large; an effect the other way counts as inactive or inconclusive. On the % scale 0 is the no-effect control and ±100 the full control effect.
SMILES,RORgamma inh,ELG1 repair inh,Gal4-VP16 FLuc,Coupling enz,TSHR antagonist
CCOc1cc(NC(=S)NCCCN(C)C)c(OCC)cc1NC(=O)c1cccs1,-13%,3%,7%,0,-4
FC(F)(F)c1cccc(NC(=S)NNC(=S)Nc2cccc(C(F)(F)F)c2)c1,-12%,?,-29%,-7,14
CC(=O)Nc1ccc(/C=C/c2nc3ccccc3o2)cc1,-22%,?,-6%,0,1
Cc1ccc2nc(NC3=NCN(Cc4ccccc4)CN3)nc(C)c2c1,-12%,-3%,-14%,1,-4
Cc1cc(=O)[nH]c2c(N=Nc3ccc(O)cc3)c(N)nn12,?,?,?,2,-22
COCC(=O)N[C@@H]1c2cc(OC)c(OC)cc2C[C@H]1OCc1ccccc1,.,?,.,.,3
Cc1cnc(NC(=O)c2cc3c(C)nn(Cc4ccccc4Cl)c3s2)s1,3.5µM*,0%,4.5µM*,6,-14
Cc1ccc(N(C)S(=O)(=O)c2cccc(C(=O)Nc3ccc(N4CCOCC4)cc3)c2)cc1,.,16µM*,.,.,-11
COc1ccc2nc(NC(=O)C3CCCN(S(=O)(=O)c4cccc5nsnc45)C3)sc2c1 (stereo unspecified),37%,12µM*,-1%[0.365 µM],-5,-9
COc1cc(/C=C/C(=O)N2CCCc3ccccc32)cc(OC)c1OC,11%,8.2µM*,2%,12,-4
Clc1cccc(Nc2nc(N3CCOCC3)nc(N3CCOCC3)n2)c1,0%,?,0%,0,0
Cn1c(/C(C#N)=C/Nc2ccccn2)nc2ccccc21,?,-15%,-17%,0,19
CCCc1nnc(NC(=O)CCC(=O)N2CCCCCC2)s1,26%,0%,5%,0,27
N#CCC(=O)Nc1ccc(C(=O)OCC(=O)N=c2sccn2Cc2ccccc2Cl)cc1,.,?,.,.,6
CC(CNC(=O)Cn1ccc(N)nc1=O)c1ccccc1 (stereo unspecified),.,10%,.,.,23
CN(C)/C=N/c1c(C#N)cnn1-c1ccc(F)c(Cl)c1,-22%,.,1%,2,.
COC(=O)C1=C(C(=O)OC)[C@@H]2Nc3ccccc3[C@@]23C[C@@H](C(=O)OC)N(S(=O)(=O)c2ccc(OC)cc2)C3=N1,.,.,.,3,.
S=c1[nH]nc(-c2cc(-c3ccco3)[nH]n2)n1-c1cccc2ccccc12,24%,0%,-2%,-5,16
CCOC(=O)c1cnc2c(C(F)(F)F)cccc2c1NCCCN1CCOCC1,.,-18%,.,1,1
O=c1[nH]c(N/N=C/c2ccccc2)nc2ccccc12,-27%,?,?,-1,-10
O=S(=O)(c1ccc(SCCOc2cccc(Br)c2)nc1)N1CCCC1,.,-2%,.,.,-3
S=C(Nc1ccc(Cl)cc1Cl)N1CCOCC1,-35%,3%,3%,-1,1
O=C(NC(=S)N(CCCCO)C1CCCCC1)c1sc2ccccc2c1Cl,0.1µM*,-2%,0.89µM*,1,3
O=C(NCc1ccccn1)C1CCN(C(=O)c2cc3sccc3n2Cc2ccc(F)cc2)CC1,5%,21µM*,-10%,1,-14
CC(C)Oc1ccccc1C1CC(=O)Nc2cc3c(cc21)OCO3 (stereo unspecified),?,-1%,13µM*,-17,-11
SMILES,RORgamma inh,ELG1 repair inh,Gal4-VP16 FLuc,Coupling enz,TSHR antagonist
CCCn1c(-c2ccc(F)cc2)nc2c(NCCN3CCSCC3)nc(C)nc21,-2%,.,5%,1,.
CSc1ccccc1NC(=O)CSc1nnc(COc2ccccc2)o1,-14%,9%,1%,4,12
Cc1ccc(C(=O)Nc2nnc(-c3ccncc3)o2)cc1,0%,19%,5%,0,3
O=C1/C(=C/c2cccs2)SC(=S)N1CCC(=O)N1CCCCC1CCO (stereo unspecified),?,?,11µM*,.,18
N#Cc1cccc2c1-c1ccccc1/C2=N/NC(N)=S,4µM*,-25%,5µM*,-2,7
CCN=C1NN=C(c2ccc(C)cc2)CS1,11µM*,?,?,.,-24
COc1ccc(/C=C2\SC(=S)N(CCCC(=O)Nc3cc(C)on3)C2=O)cc1OC,2µM*,7.3µM*,5µM*,-3,27
Oc1ccc(Cl)cc1C1=NNC(c2ccc(Cl)cc2)C1 (stereo unspecified),8.9µM*,?,16µM*,3,-6
COc1cc(CCN2C(=O)c3cccc4cccc(c34)C2=O)c(S(=O)(=O)NCCCO)cc1OC,7%,5.8µM*,-13%,-1,-3
c1ccc2c(N3CCOCC3)nc(-c3ccncc3)nc2c1,23%,6.5µM*,-16%,1,3
C=CCN1C(=O)/C(=C\c2ccc(OC(=O)c3ccco3)c(OC)c2)SC1=S,18%,18%,-19%,-2,21
COc1ccc(C(=O)C2C3C4COC(O4)C(=O)C3C3C=Cc4ccccc4N32)c(OC)c1 (stereo unspecified),?,.,-27%,-17,.
O=C(Nc1ccc(F)cc1)Nc1ccccc1N1CCCCC1,2%,13µM*,-1%,-5,-18
CCCCN(C)CCNC(=O)c1cn(C)c(=O)c2c1c1ccccc1n2C,6%,?,-1%,-3,23
CC(/C=N/NC(=S)Nc1cccc(S(=O)(=O)N(C)C)c1)c1ccccc1 (stereo unspecified),-30%,4%,-15%,1,13
O=C(Nc1nnc(-c2ccco2)o1)c1ccc(N2C(=O)CCC2=O)cc1,11µM*,17%,?,-3,4
N#C/C(=C\c1ccc([N+](=O)[O-])o1)c1nc2ccccc2[nH]1,2µM*,?,1.6µM*,0,-28
CC[C@H](C)[C@H](N)C(=O)N[C@@H](CCCNC(=N)N)C(=O)N[C@@H](CCC(N)=O)C(=O)NCC(=O)N1CCC[C@H]1C(=O)N[C@@H](CCCCN)C(=O)N[C@@H](CCC(=O)O)C(=O)N1CCC[C@H]1C(=O)N[C@@H](Cc1ccccc1)C(=O)N[C@@H](CCCNC(=N)N)C(=O)N[C@@H](CC(=O)O)C(=O)N[C@@H](Cc1ccc(O)cc1)C(=O)N[C@H](C(=O)N[C@@H](CC(=O)O)C(=O)N[C@@H](CCCNC(=N)N)C(=O)N[C@@H](Cc1ccccc1)C(=O)N[C@@H](Cc1ccc(O)cc1)C(=O)N[C@@H](CCCCN)C(=O)N[C@H](C(=O)N[C@@H](CC(C)C)C(=O)O)[C@@H](C)O)C(C)C,5%,.,-3%,-1,.
COc1cc(NC(=O)c2cc(-c3ccccc3Cl)on2)cc(OC)c1OC,27%,9.2µM*,-2%,-3,-24
Cc1ccc(-c2nnc(Nc3ccccc3)c3ccccc23)cc1S(=O)(=O)NCC1CCCO1 (stereo unspecified),39%,21µM*,?,-2,-5
O=c1[nH]c(S)nc2sc3c(c12)CCCC3,13µM*,6%,-20%,9,0
CCc1ccccc1NC(=O)CNC(=O)c1cccc(S(=O)(=O)N2CCN(Cc3ccccc3)CC2)c1,.,?,.,.,-11
O=C(NCCc1c[nH]c2ccccc12)C(=O)NCC1OCCN1S(=O)(=O)c1ccc(Cl)cc1 (stereo unspecified),?,13µM*,?,-3,-4
Cn1c(/C=C/c2cccc([N+](=O)[O-])c2)c([N+](=O)[O-])c(=O)n(C)c1=O,16µM*,?,?,3,-10
